Laboratory results taken from PubChem BioAssay (EPA / NIEHS).
Several values for one entry are separate records, joined by “and”; a condition that tells them apart may be missing. Equal values may be shown once. Activity calls are given as the source filed them. The calls were made as follows: active = hit-call score of the fitted dose curve at least 0.9, where 1 is the maximum; inactive = score below 0.9.

Experiment: BSK_4H_SRB: Viability Assessment in the BioMAP Diversity Plus: 4H Assay (AID 2283027);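 as to AC50: curves fitted both ways versus DMSO so AC50 may be loss or gain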
Conditions: primary human endothelial cells (HUVEC)
Description: BSK_4H is a cell-based, multiplexed-readout assay that uses umbilical vein endothelium, a human vascular primary cell, with measurements taken at 24 hours after chemical dosing in a 96-well plate.BSK_4H_SRB is an assay component measured in the BSK_4H assay. It measures […] related to cell death using Sulforhodamine staining technology.Data from the assay component BSK_4H_SRB was analyzed into 1 assay endpoint. This assay endpoint, BSK_4H_SRB, was analyzed with bidirectional fitting relative to DMSO as the negative control and baseline of activity. Using a type of viability reporter, gain or loss-of-signal activity can be used to understand changes in the signaling. Furthermore, this assay endpoint can be referred to as a primary readout, because this assay has produced multiple assay endpoints where this one serves a signaling function. To generalize the intended target to other relatable targets, this assay endpoint is annotated to the cell morphology intended target family, where the subfamily is cell conformation.
The levels of cell surface (or secreted, indicated by the prefix "s") biomarker endpoints were measured by ELISA. Overt cytotoxicity to cells in confluent adherent cultures (all systems other than the BT system) was assessed by measuring total protein levels using sulforhodamine B (SRB) staining in parallel cultures at the time of biomarker measurements, indicated as SRB endpoints. For proliferation assays for adherent cell types, individual cell types are cultured at sub-confluence and relative cell numbers quantified by SRB staining at time points optimized for each system (48 h: 3C and CASM3C systems; 72 h: BT and HDF3CGF systems; 96 h: SAg system). SRB was performed by staining cells with 0.1% SRB after fixation with 10% TCA and reading wells at 560 nm.Viability and proliferation of PBMC (T cells) was quantified by Alamar Blue reduction for the SAg and BT systems. For PBMC viability (referred to as PBMC Cytotoxicity within the assay endpoint names), cells were plated (75,000/well in a 96-well plate) and then chemical samples added for 1 h before addition of activators, SEB and TSST-1 (20 ng/mL final concentration each). Cells were incubated for 90 h. Then, Alamar Blue (20 uL/well) (Invitrogen, Cat DAL1100) was added for 6 h, and the plates were read with a fluorescence microplate reader at 546/580 nm (excitation/emission). For PBMC proliferation, cells were plated and activated as above but incubated for only 16 h prior to addition of Alamar Blue. Plates were read after 6 h.

Compound	AC50	outcome
CCOC(=O)c1ccccc1C(=C1C=C(Br)C(=O)C(Br)=C1)c1cc(Br)c(O)c(Br)c1	19.1 µM (active) and 20.3 µM (active)	–
CCCCCCCCc1ccc(Nc2ccc(CCCCCCCC)cc2)cc1	–	inactive
O=Nc1ccc(O)cc1	–	inactive
c1ccc2c(c1)ccc1ncccc12	20 µM (active)	–
C=CCOc1c(Br)cc(Br)cc1Br	–	inactive
COc1ccc2nc(N)sc2c1	–	inactive
O=c1c2ccccc2oc2ccccc12	–	inactive
CCCCC/C=C\C/C=C\CCCCCCCC(=O)OC	20 µM (active)	–
CN1C(=O)N(C)C(O)C1O (stereo unspecified)	–	inactive
CCO[Si](CCCN=C=O)(OCC)OCC	–	inactive
c1ccc2c(c1)ccc1cc3c(ccc4ccccc43)cc12	–	inactive
CCCCC(CC)COCC1CO1 (stereo unspecified)	–	inactive
O=C(Cl)c1cc(C(=O)Cl)cc(C(=O)Cl)c1	26.8 µM (active)	–
CO[Si](OC)(OC)c1ccccc1	–	inactive
CC(C)C(=O)C(C)C	–	inactive
C=C[Si](OC(C)=O)(OC(C)=O)OC(C)=O	–	inactive
C#CC1(O)CC[C@H]2[C@@H]3CCC4=CCCC[C@@H]4[C@H]3CC[C@@]21C (stereo partly specified)	8.54 µM (active)	–
CCCCCCCCCCCCCCCC[N+](C)(C)CC	1.57 µM (active)	–

Compound	AC50	outcome
O=C1CCCN1CCO	–	inactive
C=CCOCC(O)CCl (stereo unspecified)	–	inactive
CCOc1nc(F)cc2nc(S(=O)(=O)Nc3c(Cl)cccc3C(=O)OC)nn12	–	inactive
O=C(c1ccc(O)cc1)c1ccc(O)cc1O	–	inactive
C/C=C\C/C=C/CCCCCCCCOC(C)=O	12.7 µM (active)	–
S=C(NC1CCCCC1)NC1CCCCC1	–	inactive
C=CC=CC=CCCCCC	–	inactive
Nc1ccc(N)c(Cl)c1	27.4 µM (active) and 30.5 µM (active)	–
CCO[Si](C)(OCC)OCC	–	inactive
CC1OC1C1CCC2(C)OC2C1 (stereo unspecified)	–	inactive
N#[N+]c1ccc2c(S(=O)(=O)[O-])cccc2c1O	–	inactive
c1ccc(-c2ccccn2)nc1	–	inactive
O=C(Nc1ccccc1SSc1ccccc1NC(=O)c1ccccc1)c1ccccc1	–	inactive
CC(C)(c1cc(Br)c(OCCO)c(Br)c1)c1cc(Br)c(OCCO)c(Br)c1	16.2 µM (active)	–
CCCCNc1ccc(NCCCC)c2c1C(=O)c1ccccc1C2=O	–	inactive
C=CC(=O)OCC(Br)CBr (stereo unspecified)	31.6 µM (active)	–
CCCCC(CC)COC(=O)c1ccccc1O (stereo unspecified)	18.2 µM (active)	–
COCc1c(C(C)C)nc(C(C)C)c(/C=C/[C@@H](O)C[C@@H](O)CC(=O)O)c1-c1ccc(F)cc1	0.0192 µM (active)	–
